The panel holds about 83,000 compounds, 20% with a hit somewhere; the sample as a whole holds those more often.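 Growth was measured after 48 h exposure to one concentration of compound in 96-well plates. Values under 10 count as active.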 Unmarked numbers belong to inactive results. Active and inactive are the calls of the source.
Legend:
Experiment in all cases: NCI-60 one-dose screen, 48 h (100 = growth as untreated, 0 = no growth, -100 = all killed)
Conditions in all cases: 10 µM unless noted
[1] = tested on: NCI-H23 lung
[2] = tested on: NCI-H226 lung
[3] = tested on: NCI-H322M lung
[4] = tested on: HOP-62 NSCLC
[5] = tested on: NCI-H460 lung
[6] = tested on: HOP-92 NSCLC
[7] = tested on: NCI-H522 lung
[8] = tested on: A549/ATCC NSCLC
[9] = tested on: 786-0 renal
[10] = tested on: COLO 205 colon
[11] = tested on: DU-145 prostate
[12] = tested on: K-562 leukemia
[13] = tested on: MALME-3M melanoma
[14] = tested on: MDA-MB-231 breast
[15] = tested on: RXF 393 renal
[16] = tested on: SF-268 CNS
[17] = tested on: SF-295 CNS
[18] = tested on: SF-539 CNS
[19] = tested on: UACC-257 melanoma
[20] = tested on: M14 melanoma

Compound `C#C[C@]1(O)CC[C@H]2[C@@H]3CC=C4c5nc(Nc6ccccc6[N+](=O)[O-])sc5CC[C@]4(C)[C@H]3CC[C@@]21C` has a growth [1] of 86.5%, a growth [2] of 80.9% and a growth [3] of 72.9%. The growth [4] was 69.2%, the growth [5] was 55.7% and the growth [6] was 72.6%. For the same compound, the growth [7] was 73.4%, the growth [8] was 62.2% and the growth [9] was 5.63% (active). The growth [10] was 86.7%, the growth [11] was 55.3% and the growth [12] was 8.86% (active). For the same compound, the growth [13] was 51.7%, the growth [14] was 52.4% and the growth [15] was -44% (active). The growth [16] was 52.8%, the growth [17] was -46.1% (active) and the growth [18] was -31.5% (active). The growth [19] was 73% and the growth [20] was -23.1% (active).

Compound `COC(=O)c1cc2c(=O)[nH]cc3c2c(n1)CCC3` has a growth [1] of 106%, a growth [2] of 112% and a growth [3] of 108%. For the same compound, the growth [4] was 97.4%, the growth [5] was 101% and the growth [6] was 76.8%. For the same compound, the growth [7] was 102%, the growth [8] was 101% and the growth [9] was 101%. For the same compound, the growth [10] was 106%, the growth [11] was 116% and the growth [12] was 99.3%. The growth [13] was 99.3%, the growth [14] was 106% and the growth [15] was 100%. The growth [16] was 100%, the growth [17] was 112% and the growth [18] was 97.3%. For the same compound, the growth [19] was 102% and the growth [20] was 104%.

`CCOC(=O)c1c[nH]n2c(=S)ncnc12` was tested, and the growth [1] was 97.4%, the growth [2] was 97.4% and the growth [3] was 110%. For the same compound, the growth [4] was 89.8%, the growth [5] was 115% and the growth [6] was 113%. It also gave a growth [7] of 96.8%, a growth [8] of 106% and a growth [9] of 95.8%. For the same compound, the growth [10] was 100%, the growth [11] was 108% and the growth [12] was 106%. The growth [13] was 109%, the growth [14] was 109% and the growth [15] was 113%. The growth [16] was 98.5%, the growth [17] was 109% and the growth [18] was 105%. The growth [19] was 102% and the growth [20] was 103%.

`CC(C)[N+](C)(C)CC(O)COc1cccc2ccccc12` (stereo not given) showed a growth [1] of 95.5%, a growth [2] of 107% and a growth [3] of 112%. It also gave a growth [4] of 106%, a growth [5] of 109% and a growth [6] of 81.4%. It also gave a growth [7] of 114%, a growth [8] of 101% and a growth [9] of 121%. For the same compound, the growth [10] was 104%, the growth [11] was 106% and the growth [12] was 106%. The growth [13] was 103%, the growth [14] was 103% and the growth [15] was 115%. For the same compound, the growth [16] was 94%, the growth [17] was 104% and the growth [18] was 96%. The growth [19] was 90.4% and the growth [20] was 107%.

With `CC(C)c1ccc(C(=O)Nc2sc3c(c2C#N)CCC(=O)C3)cc1` the growth [1] was -5.74% (active), the growth [2] was 50.5% and the growth [3] was 71.9%. The growth [4] was 36.9%, the growth [5] was 3.31% (active) and the growth [6] was -52.2% (active). The growth [7] was -36.7% (active), the growth [8] was 15% and the growth [9] was 8.77% (active). The growth [10] was -36.5% (active), the growth [11] was 43.9% and the growth [12] was 1.57% (active). The growth [13] was -41.2% (active), the growth [14] was -39.6% (active) and the growth [15] was -38.5% (active). The growth [16] was 26.9%, the growth [17] was -7.58% (active) and the growth [18] was -48.4% (active). For the same compound, the growth [19] was -2.97% (active) and the growth [20] was -6.52% (active).

Compound `Cc1ccc(-c2cc(O)c(-c3ccc(C)cc3C)cc2O)c(C)c1` has a growth [1] of 76.7%, a growth [2] of 62.9% and a growth [3] of 106%. The growth [4] was 74%, the growth [5] was 23.6% and the growth [6] was 67.7%. It also gave a growth [7] of 59.2%, a growth [8] of 51.9% and a growth [9] of 60%. The growth [10] was 91.1%, the growth [11] was 80% and the growth [12] was 25.8%. The growth [13] was 115%, the growth [14] was 58.2% and the growth [15] was 67.5%. The growth [16] was 57.4%, the growth [17] was 65.7% and the growth [18] was 47.8%. For the same compound, the growth [19] was 79% and the growth [20] was 66.8%.

In the case of `Nc1ccc(Cl)c([N+](=O)[O-])c1`, the growth [1] is reported as 111%, the growth [2] is reported as 101% and the growth [3] is reported as 106%. It also gave a growth [4] of 101%, a growth [5] of 104% and a growth [6] of 94%. For the same compound, the growth [7] was 87.5%, the growth [8] was 97.7% and the growth [9] was 107%. The growth [10] was 107%, the growth [11] was 107% and the growth [12] was 84.6%. For the same compound, the growth [13] was 119%, the growth [14] was 107% and the growth [15] was 109%. It also gave a growth [16] of 96.7%, a growth [17] of 96.7% and a growth [18] of 101%. It also gave a growth [19] of 95.1% and a growth [20] of 95.7%.

With `CCN(CC)CCSC(=O)C(O)(c1ccccc1)C1CCCC1` (stereo not given) the growth [1] was 99.4%, the growth [2] was 93.1% and the growth [3] was 118%. It also gave a growth [4] of 111%, a growth [5] of 115% and a growth [6] of 77%. The growth [7] was 86.7%, the growth [8] was 85.2% and the growth [9] was 169%. The growth [10] was 144%, the growth [11] was 95.6% and the growth [12] was 96.4%. It also gave a growth [13] of 116%, a growth [14] of 97.9% and a growth [15] of 82.1%. The growth [16] was 91.3%, the growth [17] was 113% and the growth [18] was 110%. The growth [19] was 83.2% and the growth [20] was 128%.
